Among the data in PMC5700166 are binding signal values, retold here.

The target of this experiment is T1, GST-Nv-NF-kB (Ser allele) (Nematostella vectensis, UniProt A7UNT2 2-411).
T1 sequence: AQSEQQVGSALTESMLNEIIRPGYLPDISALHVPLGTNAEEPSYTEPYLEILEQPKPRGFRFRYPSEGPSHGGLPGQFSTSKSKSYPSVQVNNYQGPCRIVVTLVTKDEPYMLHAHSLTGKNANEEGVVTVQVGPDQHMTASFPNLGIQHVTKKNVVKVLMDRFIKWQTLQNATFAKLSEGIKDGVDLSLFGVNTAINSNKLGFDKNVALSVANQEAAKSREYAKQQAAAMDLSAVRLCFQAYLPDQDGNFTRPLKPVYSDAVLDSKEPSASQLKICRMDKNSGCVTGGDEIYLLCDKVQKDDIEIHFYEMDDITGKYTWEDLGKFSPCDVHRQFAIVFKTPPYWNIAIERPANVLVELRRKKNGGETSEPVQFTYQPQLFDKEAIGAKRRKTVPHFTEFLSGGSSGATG
The experiment is described as follows: protein-binding microarray (PBM); PBM: ~300 nM protein, 6 mM HEPES pH 7.8, 80 mM KCl, 0.5 mM EDTA, 0.5 mM EGTA, 6% glycerol, 35 ng/ul poly-dIdC, 1% milk, 1 h, room temperature; Ap Aiptasia and Nv Nematostella (sea anemones) / Co Capsaspora / Aq Amphimedon (sponge) / Dm Drosophila / Hu human; RHD is the Rel homology domain; high values mean tight binding. Conditions: dsDNA, one strand shown.
“CCGATTAACATCAGACAATCCCCTGATGTTAATCGGGTCTTGATTCGCTTGACGCTGCTG” displayed a binding signal of 7.4 z-score.

For the sequence “CCGATTAACATCAGGAAAACCCCTGATGTTAATCGGGTCTTGATTCGCTTGACGCTGCTG”, the binding signal came out at 6.66 z-score.

Consider “CCGATTAACATCAGGGAAATCACTGATGTTAATCGGGTCTTGATTCGCTTGACGCTGCTG”, for which the binding signal is 4.63 z-score.

“CCGATTAACATCAGGAAAATCCCTGATGTTAATCGGGTCTTGATTCGCTTGACGCTGCTG”: the binding signal is 4.73 z-score.

The sequence “CCGATTAACATCAAAAAGCCCCCTGATGTTAATCGGGTCTTGATTCGCTTGACGCTGCTG” had a binding signal of 7.92 z-score.

The sequence “CCGATTAACATCAAATCTCCCCCTGATGTTAATCGGGTCTTGATTCGCTTGACGCTGCTG” displayed a binding signal of 9.76 z-score.

“CCGATTAACATCACACTACCCCCTGATGTTAATCGGGTCTTGATTCGCTTGACGCTGCTG”: the binding signal was 4.06 z-score.

As to “CCGATTAACATCAGGGGGAAACATGATGTTAATCGGGTCTTGATTCGCTTGACGCTGCTG”, the binding signal was 9.19 z-score.

The sequence “CCGATTAACATCAGGGGGAACGATGATGTTAATCGGGTCTTGATTCGCTTGACGCTGCTG” showed a binding signal of 6.18 z-score.

The sequence “CCGATTAACATCAAGTATCCCCCTGATGTTAATCGGGTCTTGATTCGCTTGACGCTGCTG” came in with a binding signal of 6.27 z-score.

In turn, “CCGATTAACATCAATCTTTCCCCTGATGTTAATCGGGTCTTGATTCGCTTGACGCTGCTG” showed a binding signal of 8.93 z-score.

Take “CCGATTAACATCAAAATTACCCATGATGTTAATCGGGTCTTGATTCGCTTGACGCTGCTG”: the binding signal was 4.25 z-score.

In turn, “CCGATTAACATCACAAAAGTCCCTGATGTTAATCGGGTCTTGATTCGCTTGACGCTGCTG” came in with a binding signal of 9.85 z-score.

Sequence “CCGATTAACATCAGGGGGCAATATGATGTTAATCGGGTCTTGATTCGCTTGACGCTGCTG” showed a binding signal of 3.15 z-score.

“CCGATTAACATCAGGGGACTACCTGATGTTAATCGGGTCTTGATTCGCTTGACGCTGCTG” came in with a binding signal of 4.89 z-score.

As to “CCGATTAACATCACGGGATTTGGTGATGTTAATCGGGTCTTGATTCGCTTGACGCTGCTG”, the binding signal is 1.12 z-score.

For the sequence “CCGATTAACATCACAAAGTCCCCTGATGTTAATCGGGTCTTGATTCGCTTGACGCTGCTG”, the binding signal was determined as 7.65 z-score.

Turning to “CCGATTAACATCAGAAATATCCCTGATGTTAATCGGGTCTTGATTCGCTTGACGCTGCTG”, the binding signal was 2.09 z-score.

Turning to “CCGATTAACATCAGGGGGTTGGATGATGTTAATCGGGTCTTGATTCGCTTGACGCTGCTG”, the binding signal was determined as 4.6 z-score.

“CCGATTAACATCACTACCCCCCCTGATGTTAATCGGGTCTTGATTCGCTTGACGCTGCTG” registered a binding signal of 2.74 z-score.

The sequence “CCGATTAACATCAAATTCCCGGGTGATGTTAATCGGGTCTTGATTCGCTTGACGCTGCTG” gave a binding signal of 3.88 z-score.

Regarding “CCGATTAACATCAAATTACCCCCTGATGTTAATCGGGTCTTGATTCGCTTGACGCTGCTG”, the binding signal stood at 6.77 z-score.

For the sequence “CCGATTAACATCAAAAAAACCCCTGATGTTAATCGGGTCTTGATTCGCTTGACGCTGCTG”, the binding signal was 9.69 z-score.

For “CCGATTAACATCAGGGGATACACTGATGTTAATCGGGTCTTGATTCGCTTGACGCTGCTG”, the binding signal is 5.34 z-score.

“CCGATTAACATCAATTTTCCCCATGATGTTAATCGGGTCTTGATTCGCTTGACGCTGCTG” yielded a binding signal of 9.27 z-score.

Take “CCGATTAACATCAAAAATCCCACTGATGTTAATCGGGTCTTGATTCGCTTGACGCTGCTG”: the binding signal was found to be 2.95 z-score.

With “CCGATTAACATCAGCAATTCCCCTGATGTTAATCGGGTCTTGATTCGCTTGACGCTGCTG”, the binding signal is 9.25 z-score.

“CCGATTAACATCAGGGAAAAGTATGATGTTAATCGGGTCTTGATTCGCTTGACGCTGCTG” displayed a binding signal of 6.25 z-score.

Sequence “CCGATTAACATCAATAACCCCCCTGATGTTAATCGGGTCTTGATTCGCTTGACGCTGCTG” yielded a binding signal of 5.48 z-score.

Turning to “CCGATTAACATCAGGGCATCCCCTGATGTTAATCGGGTCTTGATTCGCTTGACGCTGCTG”, the binding signal is 5.95 z-score.

Sequence “CCGATTAACATCAGGGGGAGATATGATGTTAATCGGGTCTTGATTCGCTTGACGCTGCTG” gave a binding signal of 6.74 z-score.

In turn, “CCGATTAACATCAGGGGATCCCCTGATGTTAATCGGGTCTTGATTCGCTTGACGCTGCTG” registered a binding signal of 12.1 z-score.

Sequence “CCGATTAACATCACCCAATTCCCTGATGTTAATCGGGTCTTGATTCGCTTGACGCTGCTG” registered a binding signal of 4.42 z-score.

As for “CCGATTAACATCAAGGGGAAAACTGATGTTAATCGGGTCTTGATTCGCTTGACGCTGCTG”, the binding signal is 11 z-score.

Turning to “CCGATTAACATCAGGAAATCCCCTGATGTTAATCGGGTCTTGATTCGCTTGACGCTGCTG”, the binding signal was found to be 12.5 z-score.

“CCGATTAACATCATTTGGGAAAATGATGTTAATCGGGTCTTGATTCGCTTGACGCTGCTG” gave a binding signal of 4.46 z-score.

On to “CCGATTAACATCAATATTCCCCATGATGTTAATCGGGTCTTGATTCGCTTGACGCTGCTG”, for which the binding signal was 8.19 z-score.

“CCGATTAACATCAGATTTCCCCCTGATGTTAATCGGGTCTTGATTCGCTTGACGCTGCTG” showed a binding signal of 10.8 z-score.

“CCGATTAACATCAGGGCTGCCCCTGATGTTAATCGGGTCTTGATTCGCTTGACGCTGCTG”: the binding signal is 1.89 z-score.
